# Source: PubChem BioAssay (EPA / NIEHS)
# Calls of active or inactive are those of the source. The calls were made as follows: active = hit-call score of the fitted dose curve at least 0.9, where 1 is the maximum; inactive = score below 0.9.
# Assay: APR_HepG2_StressKinase_24hr: Apredica 24-hour HepG2 Assay for Stress Kinase (AID 2282922)
# Settings: HepG2 stress kinase (phospho-c-Jun) imaging, actives raise or lower the signal
# Procedure: APR_HepG2_24hr is a cell-based, multiplexed-readout assay that uses HepG2, a human liver cell line, with measurements taken at 24 hours after chemical dosing in a 384-well plate.APR_HepG2_StressKinase_24hr is one of 10 assay component(s) measured or calculated from the APR_HepG2_24hr assay. It is designed to make measurements of enzyme activity, a form of enzyme reporter, as detected with fluorescence intensity signals by HCS Fluorescent Imaging technology.Data from the assay component APR_HepG2_StressKinase_24hr was analyzed into 1 assay endpoint. This assay endpoint, APR_HepG2_StressKinase_24hr, was analyzed with bidirectional fitting relative to DMSO as the negative control and baseline of activity. Using a type of enzyme reporter, measures of protein for gain or loss-of-signal activity can be used to understand the signaling at the pathway-level as they relate to the gene . Furthermore, this assay endpoint can be referred to as a primary readout, because this assay has produced multiple assay endpoints where this one serves a signaling function. To generalize the intended target to other relatable targets, this assay endpoint is annotated to the cell cycle intended target family, where the subfamily is stress response.
# Cells were treated with dimethyl sulfoxide (DMSO) as a solvent control at a final concentration of 0.5% v/v or with compounds in DMSO with a resulting final DMSO concentration of 0.5% v/v. Compound treatment was done at concentrations of 0.39, 0.78, 1.56, 3.12, 6.24, 12.5, 25, 50, 100, and 200 uM in duplicate on each plate. Cells were treated with compounds for 1, 24, or 72 hr. Carbonyl […] m-chloro-phenylhydrazone (CCCP) and taxol were used as positive controls for mitochondrial function and cytoskeletal stability, respectively; DMSO served as the negative control for this experiment. Cells were fixed by the direct addition of 50 uL formaldehyde in Hank's Balanced Salt Solution (HBSS) to a final concentration of 3.7%. After incubation in the fixation medium for 30 min at room temperature (293-298 K), cells were rinsed twice with HBSS and treated with cell permeabilization buffer (16 uL of 0.5% Triton X-100) for 10 min at room temperature (293-298 K) before labeling. For mitochondrial membrane potential and mitochondrial measurements, pre-fixed cells were incubated with 50 uL of MitoTracker Red CMXRos (Invitrogen) at a concentration of 250 nM for 30 min before fixation. In the remaining cases, post-fixed cells were labeled by incubation with a multiplexed mixture of primary antibodies in HBSS for 60 min at room temperature (293-298 K) to detect immunoreactivity of c-Jun (1:500), phospho-histone H3 (1:100), phospho-histone H2A.x (1:200), p53 (1:400), alpha-tubulin (1:200) and Hoechst 33342 (2 ug/mL). Cells were labeled for multiplexed imaging on two separate plates: a) Hoechst 33342, MitoTracker Red, phospho-histone H3, and alpha-tubulin, and b) Hoechst 33342, phospho-histone H2A.x, and c-Jun. A final rinse with HBSS (50 uL) was performed before analysis. The primary and secondary antibodies for the proteins were phospho-histone H3 (rabbit anti-phospho-histone H3 and FITC-donkey anti-rabbit IgG), phospho-histone H2A.x (mouse anti-phospho-histone H2A.x and FITC-donkey anti-mouse IgG), c-Jun (rabbit anti-phospho-c-Jun and Cy3-donkey anti-rabbit IgG), p53 (sheep anti-p53 and Cy5-donkey anti-sheep IgG), alpha-tubulin (mouse anti-alpha-tubulin and Cy5-donkey anti-mouse IgG). These antibodies are available as the CellCiphr HepG2 assay kit (Millipore).Digital images of each well were captured using a Cellomics ArrayScan VTI (Thermo Scientific Cellomics) (0.8 NA objective, 0.63x optical coupler, and XF-93 filter set) at 20x magnification. The images were acquired using the autofocus feature of the ArrayScan instrument, which entails the following steps. First, the camera focuses on channel 1 (Hoechst 33342), where nuclei are identified. Second, a Z offset of 1 um is used for capturing mitochondria (MitoTracker Red). […]
Structure (SMILES),outcome,AC50
COS(=O)(=O)OC,inactive,–
CCCCCCOC(=O)c1ccccc1C(=O)OCCCCCC,inactive,–
CCSC(=O)N(CC)C1CCCCC1,inactive,–
CC(C)(O)C(=O)Nc1ccc([N+](=O)[O-])c(C(F)(F)F)c1,inactive,–
O=C(O)C(F)(F)C(F)(F)C(F)(F)C(F)(F)C(F)(F)C(F)(F)C(F)(F)C(F)(F)C(F)(F)F,inactive,–
O=C(O)C(F)(F)C(F)(F)C(F)(F)C(F)(F)C(F)(F)C(F)(F)C(F)(F)C(F)(F)F,inactive,–
c1cc2ccc3cccc4ccc(c1)c2c34,inactive,–
CCCCCCCCCc1ccc(O)cc1,inactive,–
Nc1ccc(-c2ccc(N)cc2)cc1,inactive,–
ClC1=C(Cl)[C@]2(Cl)[C@@H]3[C@H]4C[C@H]([C@@H]5O[C@H]45)[C@@H]3[C@@]1(Cl)C2(Cl)Cl,inactive,–
CC1=C2C[C@H]3[C@@H](CC=C4C[C@@H](O)CC[C@@]43C)[C@@H]2CC[C@]12O[C@@H]1C[C@H](C)CN[C@H]1[C@H]2C,inactive,–
Cc1ccccc1O,inactive,–
Cc1ccccc1[N+](=O)[O-],inactive,–
O=S(=O)(O)C(F)(F)C(F)(F)C(F)(F)C(F)(F)F,inactive,–
CO/C=C(/C(=O)OC)c1ccccc1COc1cccc(C(F)(F)F)n1,inactive,–
NS(=O)(=O)C(F)(F)C(F)(F)C(F)(F)C(F)(F)C(F)(F)C(F)(F)C(F)(F)C(F)(F)F,inactive,–
O=C(O)C(F)(F)C(F)(F)C(F)(F)C(F)(F)C(F)(F)F,inactive,–
ClC1=C(Cl)[C@]2(Cl)[C@@H]3[C@@H](Cl)[C@H]4O[C@H]4[C@@H]3C1(Cl)C2(Cl)Cl,inactive,–
CN(C)CCO,inactive,–
Cc1ccc(O)c(C)c1,inactive,–

Structure (SMILES),outcome,AC50
CN(C)c1nc(=O)n(C2CCCCC2)c(=O)n1C,inactive,–
C=CC(N)=O,inactive,–
Clc1ccc(Cl)cc1,inactive,–
Clc1ccc(C(c2ccccc2Cl)C(Cl)(Cl)Cl)cc1 (stereo not given),–,114 µM (active)
CCC(=O)O[C@H]1CC[C@H]2[C@@H]3CCC4=CC(=O)CC[C@]4(C)[C@H]3CC[C@]12C,inactive,–
CC(C)(c1ccccc1)c1ccc(O)cc1,inactive,–
Cc1cccc(C)c1N,inactive,–
COc1ccc(O)c(C(C)(C)C)c1,inactive,–
O=NN(c1ccccc1)c1ccccc1,inactive,–
Oc1c(Cl)c(Cl)c(Cl)c(Cl)c1Cl,inactive,–
CC#Cc1cc(C)nc(Nc2ccccc2)n1,inactive,–
C1CC2OC2CC1C1CO1 (stereo not given),inactive,–
ClC(Cl)=C(c1ccc(Cl)cc1)c1ccc(Cl)cc1,inactive,–
CCCCCCCCOC(=O)c1ccccc1C(=O)OCCCCCCCC,inactive,–
O=C(NC(=O)c1cc(F)c(F)cc1Cl)Nc1cc(F)ccc1N1CCC(C(=O)O)CC1,inactive,–
CCOP(=S)(OCC)SCSC(C)(C)C,inactive,–
C[C@]12CCC(=O)C=C1CC[C@@H]1[C@@H]2CC[C@]2(C)C(=O)CC[C@@H]12,inactive,–
Nn1cnnc1,inactive,–
Clc1ccc(C(Cl)(Cl)Cl)cc1,inactive,–
CCC(C)(CC)c1cc(NC(=O)c2c(OC)cccc2OC)on1,inactive,–
